In paper PMC5540273 (PLoS ONE, 2017):

tested on: TBK1; details: concentration: 1 μM, replicates: in singlicate; n = 1
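Further: KINOMEscan kinase panel screen.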

SMILES | %Inh
Cl.Nc1ncnc2occ(-c3ccc(NC(=O)Nc4cc(C(F)(F)F)ccc4F)cc3)c12 [SB-707548] | 35%
O=C(NOCC1CC1)c1ccc(F)c(F)c1Nc1ccc(I)cc1Cl | 0%
CCc1ccnc(/C=C/c2n[nH]c3cc(Sc4ccccc4C(=O)NC)ccc23)c1 | 0%
CN1c2ccc(CNc3ccc(F)cc3)cc2-c2c(cnn2C)S1(=O)=O | 0%
COc1cc2c(cc1OC[C@@H](O)CO)ncc1c3ccc(C#N)cc3[nH]c21 | 68%
COc1ccc(S(=O)(=O)NC2CCN(c3cc(C)nc(Nc4cccc(C#N)c4)n3)CC2)cc1.O=C(O)C(F)(F)F [GSK1653539] | 11%
Cc1ccc(NC(=O)c2ccnc(N3CCN(C)CC3)c2)cc1-c1ccc(C(=O)NCC2CC2)cc1 [GW775604] | 13%
Cc1c2ccc(N(C)c3ccnc(Nc4cccc(S(N)(=O)=O)c4)n3)cc2nn1Cc1ccccc1.Cl.Cl [GW787226] | 35%
CC(=O)Nc1ccc(COc2ccc(Nc3ccnc4cc(-c5ccccn5)ccc34)cc2)cc1.Cl [GW440148] | 21%
Cc1nnc(-c2ccc3occ(-c4ccc(C(C)O)cc4)c3c2)o1 (centres unmarked) | 30%
CNc1ncnc2[nH]ncc12 [SKF-18355] | 30%
Cn1cc(-c2ccc3c(c2)CCN3C(=O)Cc2ccccc2Cl)c2c(N)ncnc21 [GSK2608885] | 14%
Cc1cccc(-c2nc(-c3ccc(S(C)(=O)=O)cc3)sc2-c2ccncc2)c1 | 0%
O=C1NC(=O)C(N2CCc3ccccc32)=C1c1cccc(Cl)c1 [SB-408010] | 0%
Cc1cccc(Cn2ccn3c(=O)cc(N4CCOCC4)nc23)c1 [GSK2297542] | 10%
Cl.Oc1cccc(Nc2ccnc3cc(-c4ccncc4)ccc23)c1 [GW494601] | 9%
O=c1cc(N2CCOCC2)nc2n(Cc3cccc(F)c3)ccn12 [GSK2297430] | 0%
CC(C)(C)n1cnc2c(N)ncnc21 [SKF-97359] | 19%

SMILES | %Inh
Fc1ccc(-c2nn3c(OCC(F)(F)F)cccc3c2-c2ccncc2)cc1 [GW514784] | 0%
CSc1ccc(-c2cc3ncnc(SCC(=O)O)c3s2)cc1 | 0%
[2H]C([2H])(c1cccc(C(F)(F)F)c1C)n1ccn2c(=O)nc(N3CCOCC3)cc12 [GSK2336394] | 10%
Cc1ccc(C(=O)NCC(N)=O)cc1-n1c(C)cc(OCc2ccc(F)cc2F)c(Br)c1=O | 36%
COc1cc2ncn(-c3cc(OCc4sccc4Cl)c(C(N)=O)s3)c2cc1OC [GSK448459] | 15%
O=C(NCCNc1ccnc(Nc2ccc(F)cc2)n1)c1cc2ccccc2s1 [GSK1379874] | 17%
O=C(NCCNc1ccnc(Nc2ccc(F)cc2)n1)Nc1ccccc1F [GSK1379880] | 6%
CCn1cnc2c(N)ncnc21 [GW345098] | 39%
Cc1cn2c(=O)cc(N3CCOCC3)nc2n1Cc1cccc(Cl)c1Cl [GSK2334006] | 0%
CN(C(=O)c1ccc(-c2cc(-c3c[nH]nc3-c3ccccn3)ccn2)cc1)C1CCOCC1 [GW810083] | 0%
COC(=O)Nc1nc2cc(Oc3ccc(NC(=O)Nc4cc(F)ccc4F)cc3)ccc2[nH]1.Cl [GW701424] | 9%
COc1ccc(CNC(=O)NC2CCN(c3ccnc(Nc4ccc(OC)cc4)n3)C2)cc1 (centres unmarked) [GSK1379727] | 0%
Cc1cccc(-c2nc(Nc3ccc4ncsc4c3)c3ccccc3n2)n1 [GW867588] | 0%
NS(=O)(=O)c1cccc(-c2ccc3ncc(N4CCOCC4)nc3c2)c1 [GSK1535721] | 17%
C[C@@H](Oc1cc(-n2cnc3ccc(NC(=O)NC(C)(C)C)cc32)sc1C(N)=O)c1ccccc1Cl [GSK346294] | 27%
COc1ccc(Nc2nccc(N3CCC(NC(=O)Nc4cccc(C(C)=O)c4)C3)n2)cc1 (centres unmarked) [GSK1379731] | 0%
Cc1nnc(-c2ccc3ncc(-c4ccc(S(C)=O)cc4)n3c2)o1 (centres unmarked) | 15%

tested on: TEC; details: concentration: 1 μM, replicates: in singlicate; n = 1

SMILES | %Inh
Cl.Nc1ncnc2occ(-c3ccc(NC(=O)Nc4cc(C(F)(F)F)ccc4F)cc3)c12 [SB-707548] | 4%
O=C(NOCC1CC1)c1ccc(F)c(F)c1Nc1ccc(I)cc1Cl | 0%
CCc1ccnc(/C=C/c2n[nH]c3cc(Sc4ccccc4C(=O)NC)ccc23)c1 | 3%
CN1c2ccc(CNc3ccc(F)cc3)cc2-c2c(cnn2C)S1(=O)=O | 0%
COc1cc2c(cc1OC[C@@H](O)CO)ncc1c3ccc(C#N)cc3[nH]c21 | 0%
COc1ccc(S(=O)(=O)NC2CCN(c3cc(C)nc(Nc4cccc(C#N)c4)n3)CC2)cc1.O=C(O)C(F)(F)F [GSK1653539] | 10%
Cc1ccc(NC(=O)c2ccnc(N3CCN(C)CC3)c2)cc1-c1ccc(C(=O)NCC2CC2)cc1 [GW775604] | 0%
Cc1c2ccc(N(C)c3ccnc(Nc4cccc(S(N)(=O)=O)c4)n3)cc2nn1Cc1ccccc1.Cl.Cl [GW787226] | 11%
CC(=O)Nc1ccc(COc2ccc(Nc3ccnc4cc(-c5ccccn5)ccc34)cc2)cc1.Cl [GW440148] | 0%
NCCNS(=O)(=O)c1ccc(-c2ccnc3[nH]ccc23)cc1 [GSK977617] | 0%
Cc1nnc(-c2ccc3occ(-c4ccc(C(C)O)cc4)c3c2)o1 (centres unmarked) | 0%
CNc1ncnc2[nH]ncc12 [SKF-18355] | 0%
Cn1cc(-c2ccc3c(c2)CCN3C(=O)Cc2ccccc2Cl)c2c(N)ncnc21 [GSK2608885] | 100%
Cc1cccc(-c2nc(-c3ccc(S(C)(=O)=O)cc3)sc2-c2ccncc2)c1 | 26%
O=C1NC(=O)C(N2CCc3ccccc32)=C1c1cccc(Cl)c1 [SB-408010] | 0%
Cc1cccc(Cn2ccn3c(=O)cc(N4CCOCC4)nc23)c1 [GSK2297542] | 11%
Cl.Oc1cccc(Nc2ccnc3cc(-c4ccncc4)ccc23)c1 [GW494601] | 1%
O=c1cc(N2CCOCC2)nc2n(Cc3cccc(F)c3)ccn12 [GSK2297430] | 0%

SMILES | %Inh
CC(C)(C)n1cnc2c(N)ncnc21 [SKF-97359] | 0%
Fc1ccc(-c2nn3c(OCC(F)(F)F)cccc3c2-c2ccncc2)cc1 [GW514784] | 0%
CSc1ccc(-c2cc3ncnc(SCC(=O)O)c3s2)cc1 | 0%
[2H]C([2H])(c1cccc(C(F)(F)F)c1C)n1ccn2c(=O)nc(N3CCOCC3)cc12 [GSK2336394] | 0%
Cc1ccc(C(=O)NCC(N)=O)cc1-n1c(C)cc(OCc2ccc(F)cc2F)c(Br)c1=O | 13%
COc1cc2ncn(-c3cc(OCc4sccc4Cl)c(C(N)=O)s3)c2cc1OC [GSK448459] | 5%
O=C(NCCNc1ccnc(Nc2ccc(F)cc2)n1)c1cc2ccccc2s1 [GSK1379874] | 8%
O=C(NCCNc1ccnc(Nc2ccc(F)cc2)n1)Nc1ccccc1F [GSK1379880] | 14%
CCn1cnc2c(N)ncnc21 [GW345098] | 11%
Cc1cn2c(=O)cc(N3CCOCC3)nc2n1Cc1cccc(Cl)c1Cl [GSK2334006] | 12%
CN(C(=O)c1ccc(-c2cc(-c3c[nH]nc3-c3ccccn3)ccn2)cc1)C1CCOCC1 [GW810083] | 0%
COC(=O)Nc1nc2cc(Oc3ccc(NC(=O)Nc4cc(F)ccc4F)cc3)ccc2[nH]1.Cl [GW701424] | 0%
COc1ccc(CNC(=O)NC2CCN(c3ccnc(Nc4ccc(OC)cc4)n3)C2)cc1 (centres unmarked) [GSK1379727] | 0%
Cc1cccc(-c2nc(Nc3ccc4ncsc4c3)c3ccccc3n2)n1 [GW867588] | 0%
NS(=O)(=O)c1cccc(-c2ccc3ncc(N4CCOCC4)nc3c2)c1 [GSK1535721] | 18%
C[C@@H](Oc1cc(-n2cnc3ccc(NC(=O)NC(C)(C)C)cc32)sc1C(N)=O)c1ccccc1Cl [GSK346294] | 20%
COc1ccc(Nc2nccc(N3CCC(NC(=O)Nc4cccc(C(C)=O)c4)C3)n2)cc1 (centres unmarked) [GSK1379731] | 0%
Cc1nnc(-c2ccc3ncc(-c4ccc(S(C)=O)cc4)n3c2)o1 (centres unmarked) | 7%
